A selection: hits, their analogues and other compounds. The true share with any hit is near 9.5%.
Tau fluor cs: counter-screen for tau fibril formation inhibitors | tau K18 P301L Alexa594 fluorescence, heparin fibrillization | Potency, µM (titrated, usually from 57.7 µM), without a hit: top-dose activity change, negative = decrease | actives 0.93% (n = 280,000) | AID 1463; further: nearly all actives have a fitted effect of over 55% in size
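Human tau K18 P301L (15 uM unlabeled, 0.24 uM Alexa 594-labeled) in 100 mM sodium acetate pH 7 with 20 uM heparin, 6 hr at 37 C. ThT 30 uM added, 1 hr ambient; Alexa 594 FP and total fluorescence read at 555/632 nm.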
Tau fibril ThT: blocks human tau fibril formation measured by thioflavin T; actives 2.1% (n = 270,000); Potency, µM (highest dose often 57.4 µM), inactives show top-dose activity, negative = inhibition, actives largely listed as inhibitors; AID 1460; recombinant tau K18 P301L, heparin-induced fibrillization, ThT fluorescence; P10636; further: nearly all actives have a fitted effect of over 55% in size
Target sequence (P10636 561-689 P618L limits assumed): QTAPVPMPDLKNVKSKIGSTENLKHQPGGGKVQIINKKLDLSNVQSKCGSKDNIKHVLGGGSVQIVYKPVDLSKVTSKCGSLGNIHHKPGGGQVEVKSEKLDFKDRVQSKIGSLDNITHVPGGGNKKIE
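Fibril formation assay: tau K18 P301L at 15 uM with trace Alexa 594 label, heparin inducer 20 uM, pH 7 sodium acetate buffer, 37 C for 6 hr; endpoint ThT signal.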
Tau FP inhib: blocks human tau fibril formation measured by polarization. K18 P301L tau heparin fibrillization, Alexa594 FP, 6 h. actives 0.39% (n = 280,000). AID 1468. Potency, µM (titrated, usually from 57.7 µM), for inactives: at the top dose activity, negative = inhibition, usual class: inhibitors. P10636; further: nearly all actives have a fitted effect of over 55% in size
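Steps: dispense K18 P301L tau (15 uM plus 0.24 uM Alexa 594 tracer, final) in pH 7 sodium acetate; add compound; add heparin (20 uM final); incubate 6 hr, 37 C; add ThT (30 uM final); after 1 hr ambient, read FP.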
ALDH1A1 inh: ALDH1A1 (human) enzyme inhibition | P00352 | AID 1030 | Potency, µM (top dose mostly 75.3 µM), without a hit: top-dose activity, negative = inhibition, most hits filed as inhibitors | actives 7.3% (n = 220,000) | Purified ALDH1A1, NADH fluorescence, propionaldehyde substrate; active means well fitted inhibition curve with a large enough effect, not every such curve was filed as active; inconclusive means small, poorly fitted or top-dose-only effect, or another doubt; inactive means no such curve, though single readings can be large or run the other way;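 further: plate controls were no enzyme wells and a reference inhibitor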
HPGD inh: HPGD (human) dehydrogenase inhibition; AID 894; actives 4.3% (n = 150,000); purified HPGD, NADH fluorescence kinetic, PGE2 substrate; Potency, µM, without a hit: top-dose activity change, negative = inhibition, actives largely listed as inhibitors; active means well fitted inhibition curve with a large enough effect, not every such curve was filed as active; inconclusive means small, poorly fitted or top-dose-only effect, or another doubt; inactive means no such curve, though single readings can be large or run the other way
Target sequence (P15428 whole entry, looked up): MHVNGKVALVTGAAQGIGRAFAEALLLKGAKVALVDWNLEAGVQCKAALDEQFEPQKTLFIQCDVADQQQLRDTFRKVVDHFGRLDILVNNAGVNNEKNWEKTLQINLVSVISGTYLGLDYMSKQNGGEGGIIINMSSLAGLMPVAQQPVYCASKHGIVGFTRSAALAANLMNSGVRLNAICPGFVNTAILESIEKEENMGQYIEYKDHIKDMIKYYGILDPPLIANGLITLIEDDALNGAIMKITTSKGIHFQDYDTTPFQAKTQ
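NADH formation kinetics: reaction with 30 uM PGE2 and 1 mM NAD+ (final), 20 nM enzyme, Tris-HCl pH 8 with Tween 20, after 15 min compound preincubation at room temperature. Fluorescence change, last versus first of five reads.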
NPSR antagonist: antagonists of human neuropeptide S receptor cAMP signaling; Q6W5P4; CHO-NPSR cells, cAMP TR-FRET, antagonist mode; Potency, µM (top dose mostly 38.3 µM), without a hit: at the top dose activity change, negative = inhibition, actives largely listed as inhibitors; actives 1% (n = 220,000); further: nearly all actives have a fitted effect of over 50% in size
* hit, by the source's call; ? = inconclusive; . = not tested or not shown; [ ] = remark or other dose. Unless noted, the call rests on the fitted dose curve; in most records, active means well fitted curve in the direction sought with a large enough effect; inconclusive means small, poorly fitted or top-dose-only effect, or another doubt; inactive means no such curve, though single readings can be large; an effect the other way counts as inactive or inconclusive. Unless noted, on the % scale 0 is the no-effect control and ±100 the full control effect; potency means the concentration at half of the fitted maximal effect.

SMILES	Tau fluor cs	Tau fibril ThT	Tau FP inhib	ALDH1A1 inh	HPGD inh	NPSR antagonist
COc1ccc(Cl)cc1NC(=S)NNC(=O)C1(C)CC1(Cl)Cl (stereo not drawn)	-18%	-9%	6%	28µM*	.	-5%
CC(=O)Nc1ccc(-n2cc3c(c2-c2ccc(C)cc2)c(=O)n(C)c(=O)n3C)cc1	-21%	-8%	-10%	.	.	.
COc1ccccc1OCc1ccc(C(=O)NN)o1	-10%	-14%	-9%	.	.	-12%
O=C(c1cncc(Br)c1)N1CCCc2ccccc21	3%	-1%	1%	-10%	-11%	3%[46.1 µM]
NNC(=O)c1ccc(COc2cccc3cccnc23)cc1	-6%	?	-2%	14µM*	.	5%
CCOC(=O)CSc1nc2ccccc2n2cnnc12	6%	10%	7%	18µM*	?	-4%[46.1 µM]
Cc1ccccc1OCC(=O)Nc1nnc(S(=O)(=O)N2CCCCCC2)s1	-25%	3.2µM*	-2%	.	.	.
Cc1ccc(-n2nnnc2SCc2nc3sc(C)c(C)c3c(=O)[nH]2)cc1	-13%	-7%	?	0%	-5%	5%
CN(Cc1ccccc1)C(=O)CN1C(=O)C2C3C=CC(C3)C2C1=O (stereo not drawn)	-3%	-1%	-6%	-4%	-14%	4%[46.1 µM]
Cc1sc(NC(=O)CCl)c(C(=O)c2ccccc2)c1C	-25%	?	-13%	0.71µM*	28µM*	7.9µM*
COC(=O)c1cc(=O)n(Cc2ccc3c(c2)OCO3)c(=Nc2ccccc2)s1	-3%	-1%	-8%	0.63µM*	-21%	?
COc1ccc(C(=O)NC(=S)N2CCC(C)CC2)cc1	-11%	-12%	-9%	?	22µM*	-2%[46.1 µM]
O=C(CSc1nnnn1-c1ccccc1)Nc1ncc2c(n1)CC(c1ccco1)CC2=O (stereo not drawn)	-15%	?	7%	5µM*	-12%	-20%[46.1 µM]
Cc1ccnc(SCc2cc(=O)c(OC(=O)c3ccco3)co2)n1	-4%	-15%	-2%	6%	-5%	13%[46.1 µM]
CC1CN(C(=S)SCCN2Cc3ccccc3C2=O)CC(C)O1 (stereo not drawn)	6%	2%	2%	-2%	-17%	17%
O=C(NCc1ccco1)c1sc2ccccc2c1Cl	-15%	?	-9%	?	16µM*	-10%
CCOC(=O)c1oc2cc(O)c(CC)cc2c(=O)c1-c1cscn1	-1%	-5%	2%	-13%	.	-16%
CCN(CC)CCC(c1ccc(N(C)C)cc1)c1c(O)cc(OC)cc1OC (stereo not drawn)	-12%	-10%	4%	.	.	9%
COc1ccccc1N1CCN(CCCC(=O)c2ccc(F)cc2)CC1	-1%	-8%	5%	25%	0%	0%[46.1 µM]
O=C(COC(=O)c1cc(S(=O)(=O)N2CCCCC2)ccc1N1CCOCC1)NC1CCS(=O)(=O)C1 (stereo not drawn)	2%	0%	0%	11%	.	7%
O=C(CSc1nc(-c2ccco2)cc(C(F)(F)F)n1)NC1CCCC1	-5%	-9%	2%	?	14µM*	-4%[46.1 µM]
O=c1oc2ccccc2cc1-c1cn2cc(Cc3ccccc3F)sc2n1	-12%	-16%	-11%	.	.	.
CCn1cc(C(=O)NCc2ccco2)c(=O)c2cc(S(=O)(=O)N3CCC(C)CC3)ccc21	-26%	-10%	?	?	-21%	?
O=C(/C=C/c1ccccc1)n1cnnc1SC/C=C/c1ccccc1	-13%	28µM*	?	-24%	14µM*	-13%[46.1 µM]
COc1ccc(C2C(C#N)=C(N)Oc3cc(C)[nH]c(=O)c32)cc1OC (stereo not drawn)	3%	11%	0%	.	.	7%
SMILES	Tau fluor cs	Tau fibril ThT	Tau FP inhib	ALDH1A1 inh	HPGD inh	NPSR antagonist
COc1ccc(S(=O)(=O)NCCSc2nnnn2-c2ccccc2)cc1OC	?	-15%	-11%	.	.	.
Cc1ccc(CNC(=O)/C=C/c2ccc(Br)o2)cc1	-19%	?	-11%	3.5µM*	-28%	5%
COc1ccc(/C=N/NC(N)=S)cc1OC(=O)c1ccccc1	-28%	-20%	-7%	-8%	25µM*	-6%[46.1 µM]
CCOc1cc(C(=O)Nc2ccc3nc(Nc4cccc(Cl)c4)cc(C)c3c2)cc(OCC)c1OCC	2.2µM*[quencher]	?	-7%	.	.	.
CSc1nnc(CCCCCCCCc2nnc(SC)o2)o1	-8%	?	5%	-6%	.	4%
CCOC(=O)c1c(C)[nH]c(C(=O)NCc2ccco2)c1C	-2%	-1%	-1%	0%	.	-4%
CC(C)c1ccc(NC(=S)NCc2cccs2)cc1	?	-16%	-6%	2%	?	-8%[46.1 µM]
COc1ccc(Nc2oc(-c3ccc(COc4cccc(C)c4)o3)nc2C#N)cc1	?	5%	16%	.	.	.
CCOC(=O)Cc1ccc(NS(=O)(=O)c2ccc(SC)cc2)cc1	-21%	-3%	-1%	8.9µM*	-15%	-16%[46.1 µM]
C=CCNC(=O)COc1ccc(N(C)S(=O)(=O)c2ccc(NC(C)=O)cc2)cc1	4%	8%	-2%	16%	.	0%
Cc1ccc(N(Cc2cccs2)C(=O)c2ccccc2)cc1	-2%	-13%	7%	.	.	.
Cc1cc[n+](-c2[nH]c(=O)sc2/C=N/NC([S-])=Nc2ccccc2)cc1	-27%	?	-10%	25µM*	-29%	-7%
CCc1ccc(NC(=O)c2c(Cl)nc(C)c(Cl)c2C)cc1	-19%	-15%	5%	4%	-7%	-23%
COc1ccc2nc(Nc3nc4cc5c(cc4s3)OCO5)sc2c1	7.9µM*[quencher]	2.8µM*	2%	?	?	-26%
CCN(c1ccc(OC)cc1)S(=O)(=O)c1ccc2[nH]c3c(c2c1)CCCCC3	10µM*[quencher]	-7%	1%	.	.	.
COc1ccccc1Nc1nc(-c2cccs2)cs1	?	14µM*	1%	4µM*	-29%	2%[46.1 µM]
CC(=O)c1cccc(N=Nc2c(C)[nH]c3ccccc23)c1	14µM*[quencher]	10µM*	-10%	?	-25%	-6%
COc1ccc(N/N=C(\C#N)C(N)=O)cc1	-6%	?	6%	2%	-6%	-20%
Cc1ccc(-n2c(-c3cccc(C)c3)n[nH]c2=S)cc1	-8%	-5%	-1%	2%	22µM*	-2%[46.1 µM]
